Consider 38 compounds from PubChem BioAssay (Tox21).

Results filed as inconclusive are left out. Values without a mark were called inactive. Calls of active or inactive are those of the source. Unless noted, calls come from the whole dose curve; as a rule, active = well fitted activation curve with a large enough effect in the repeat runs; inconclusive = weak or mixed curves; inactive = no such curve, though single readings can be large or run the other way.
% is set by controls: 0 for no effect and ±100 for the full control effect; potency is the fitted concentration of half-maximal effect.
Note: nearly all actives have a fitted effect of over 15% in size.

The nature of the first assay: qHTS assay for small molecule agonists of the p53 signaling pathway (AID 651631; calls by dose curve). The settings on record: HCT-116 p53RE-bla reporter, beta-lactamase FRET ratio, 16 h; series mostly up to 73.3 µM; activation: at the top concentration. Put shortly: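 Readout was fluorescence from the LiveBLAzer FRET substrate, applied for 2 h at room temperature after 16 h compound exposure at 37 °C. Cells were the p53RE-bla HCT-116 line, with beta-lactamase driven by p53 response elements.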
As to `Cn1c(N)nc2nc[nH]c2c1=O`, the “activation” value is -3.27%.

In the case of `CCOC(=O)CC(=O)c1cc(F)c(Cl)nc1Cl`, the “activation” value was -4.46% [at 95.1 µM].

Turning to `Cc1cccc(C(C)(C)C)c1O`, the “activation” value was 3.38%.

Regarding `C=Cc1c(C)c2cc3[nH]c(cc4nc(cc5nc(cc1[nH]2)C(C)=C5CCC(=O)O)C(CCC(=O)O)=C4C)c(C)c3C=C`, the “activation” value is 8.95%.

On to `CCCCCCCCCC(=O)OCC`, for which the “activation” value was -1.9%.

On to `CC(C)CCCC(C)CCO` (stereo unspecified), for which the “activation” value was 4.71%.

As for `Cc1cccc(Oc2ccccc2)c1`, the “activation” value was -3.86%.

Regarding `Nc1ccc(C(=O)Nc2ccccc2N)cc1`, the Potency is 10.6 µM (active).

`CC(=O)/C(C)=C/C1C(C)=CCCC1(C)C` (stereo unspecified): the “activation” value was -1.7%.

On to `N=C(N=C(N)N)N1CCOCC1`, for which the “activation” value was -2.65% [at 34.7 µM].

For `CC(C)(C)c1ccc(S)cc1`, the “activation” value is -1.5%.

For `NC(=S)N/N=C/c1cccnc1`, the “activation” value is -3.51%.

With `COc1ccc2[nH]c(S(=O)Cc3ncc(C)c(OC)c3C)nc2n1` (stereo unspecified), the “activation” value was -6.05%.

As for `CC1=CC(=O)/C(=C(/C)O)C(=O)O1`, the “activation” value was -2.33%.

On to `CCCCCCCCCCCCCCCC(=O)OC/C=C(C)/C=C/C=C(C)/C=C/C1=C(C)CCCC1(C)C`, for which the Potency entry was “inactive”.

`O=[N+]([O-])c1cc[n+]([O-])cc1`: the “activation” value is -6.26%.

As to `CC(CN)CCCN` (stereo unspecified), the “activation” value is -1.16%.

For the compound `CC(=O)NCCCS(=O)(=O)O`, the Potency entry was “inactive”.

Consider `CC[C@]12CCCN3CCc4c(n(c5ccccc45)C(=O)C1)[C@@H]32`, for which the Potency was 2.54 µM (active).

`CCCCCCCCCO`: the “activation” value was 2.37%.

As to `CC(=O)[C@@]1(O)CC[C@H]2[C@@H]3C[C@H](C)C4=CC(=O)CC[C@]4(C)[C@H]3CC[C@@]21C`, the “activation” value was -2.84%.

Consider `C=CCCCCCC`, for which the “activation” value was -2.01%.

`CC(=O)O[C@H]1C[C@@H]2CC[C@@H]3[C@H](CC[C@@]4(C)[C@H]3C[C@H]([N+]3(C)CCCCC3)[C@@H]4OC(C)=O)[C@@]2(C)C[C@@H]1N1CCCCC1`: the “activation” value is -3.4%.

As to `C=CC[N+]1([C@H]2C[C@H]3[C@@H]4CC[C@H]5C[C@H](OC(C)=O)[C@@H](N6CCCCC6)C[C@]5(C)[C@H]4CC[C@]3(C)[C@H]2OC(=O)CC)CCCCC1`, the “activation” value was -1.85%.

For the compound `O=C(O)Cc1sc(-c2ccccc2)nc1-c1ccc(Cl)cc1`, the Potency result is “inactive”.

On to `Cc1c(Cn2ccnc2)c2ccccc2n1CCC(=O)O`, for which the “activation” value is -2.56%.

As to `CC[C@H](C)[C@H](N)C(=O)O`, the “activation” value was 0.579%.

Turning to `Nc1nc(CC(=O)O)cs1`, the “activation” value was -1.97% [at 95.1 µM].

Consider `OCC1CC2CC1C1CCC(CO)C21` (stereo unspecified), for which the “activation” value is -2.03%.

For `FC(F)(F)C(F)(F)C(F)(F)C(F)(F)C(F)(F)C(F)(F)CCI`, the “activation” value is -2.4%.

As to `CCN(CCO)CCCC(C)Nc1ccnc2cc(Cl)ccc12` (stereo unspecified), the “activation” value is -3.77%.

Take `Nc1nc(N)c(-c2ccccc2)s1`: the “activation” value is -1.82%.

Take `CCC(C)N(C)C(=O)c1cc2ccccc2c(-c2ccccc2Cl)n1` (stereo unspecified): the “activation” value is -5.17%.

Consider `NCCCOCCOCCOCCCN`, for which the “activation” value was 2.8%.

On to `Cc1ccc(C(=O)C(C)CN2CCCCC2)cc1` (stereo unspecified), for which the “activation” value is -4.97%.

Consider `CC(C)(C)C1CCCCC1O` (stereo unspecified), for which the “activation” value was 5.87%.

Regarding `CCN(CC)CCc1nc(-c2ccccc2)no1`, the “activation” value is 1.29% [at 34.7 µM].

Consider `Cc1cc(CC(=O)O)c(C)n1-c1ccc(Cl)cc1`, for which the “activation” value is -2.35%.

The nature of a further assay: qHTS assay for small molecules that induce genotoxicity in human embryonic kidney cells expressing luciferase-tagged ATAD5 (AID 651632). The settings on record: HEK293T ATAD5-luciferase induction, 16 h; series mostly up to 83.3 µM; activation: at the top concentration. The method in brief:
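Luminescence read-out: after 16 hr compound exposure at 37C, ATAD5-luciferase HEK293T cells received Amplite, 30 min RT, then CCD imaging. A rise in signal marks genotoxic stress.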
With `Cn1c(N)nc2nc[nH]c2c1=O`, the “activation” value was 3.79%.

With `CCOC(=O)CC(=O)c1cc(F)c(Cl)nc1Cl`, the “activation” value was 2.56% [at 95.3 µM].

Regarding `Cc1cccc(C(C)(C)C)c1O`, the “activation” value was 2.91%.

For the compound `C=Cc1c(C)c2cc3[nH]c(cc4nc(cc5nc(cc1[nH]2)C(C)=C5CCC(=O)O)C(CCC(=O)O)=C4C)c(C)c3C=C`, the “activation” value was -0.207%.

For `CCCCCCCCCC(=O)OCC`, the “activation” value was 0.319%.

With `CC(C)CCCC(C)CCO` (stereo unspecified), the “activation” value is -2.27%.

On to `Cc1cccc(Oc2ccccc2)c1`, for which the “activation” value is -2.28%.

As for `Nc1ccc(C(=O)Nc2ccccc2N)cc1`, the Potency is 8.41 µM (active).

Take `CC(=O)/C(C)=C/C1C(C)=CCCC1(C)C` (stereo unspecified): the “activation” value is 1.52%.

Take `N=C(N=C(N)N)N1CCOCC1`: the “activation” value was 0.409% [at 39.1 µM].

With `CC(C)(C)c1ccc(S)cc1`, the “activation” value is -5.78%.

With `NC(=S)N/N=C/c1cccnc1`, the “activation” value was -0.705%.

Regarding `COc1ccc2[nH]c(S(=O)Cc3ncc(C)c(OC)c3C)nc2n1` (stereo unspecified), the “activation” value is 1.75%.

As for `CC1=CC(=O)/C(=C(/C)O)C(=O)O1`, the “activation” value is -0.724%.

In the case of `CCCCCCCCCCCCCCCC(=O)OC/C=C(C)/C=C/C=C(C)/C=C/C1=C(C)CCCC1(C)C`, the Potency result is “inactive”.

For the compound `O=[N+]([O-])c1cc[n+]([O-])cc1`, the “activation” value is -6.4%.

Regarding `CC(CN)CCCN` (stereo unspecified), the “activation” value is 1.07%.

As to `CC(=O)NCCCS(=O)(=O)O`, the Potency entry is “inactive”.

As for `CC[C@]12CCCN3CCc4c(n(c5ccccc45)C(=O)C1)[C@@H]32`, the “activation” value was -3.31% [at 39.1 µM].

Take `CCCCCCCCCO`: the “activation” value was -1.92%.

Regarding `CC(=O)[C@@]1(O)CC[C@H]2[C@@H]3C[C@H](C)C4=CC(=O)CC[C@]4(C)[C@H]3CC[C@@]21C`, the “activation” value is -3.8%.

For `C=CCCCCCC`, the “activation” value was -2.75%.

For the compound `CC(=O)O[C@H]1C[C@@H]2CC[C@@H]3[C@H](CC[C@@]4(C)[C@H]3C[C@H]([N+]3(C)CCCCC3)[C@@H]4OC(C)=O)[C@@]2(C)C[C@@H]1N1CCCCC1`, the “activation” value is 1.77%.

For the compound `C=CC[N+]1([C@H]2C[C@H]3[C@@H]4CC[C@H]5C[C@H](OC(C)=O)[C@@H](N6CCCCC6)C[C@]5(C)[C@H]4CC[C@]3(C)[C@H]2OC(=O)CC)CCCCC1`, the “activation” value is 3.25%.

As to `O=C(O)Cc1sc(-c2ccccc2)nc1-c1ccc(Cl)cc1`, the Potency entry is “inactive”.

For `Cc1c(Cn2ccnc2)c2ccccc2n1CCC(=O)O`, the “activation” value is -0.68%.

For the compound `CC[C@H](C)[C@H](N)C(=O)O`, the “activation” value is -0.945%.

In the case of `Nc1nc(CC(=O)O)cs1`, the “activation” value is 0.346% [at 95.3 µM].

`OCC1CC2CC1C1CCC(CO)C21` (stereo unspecified): the “activation” value is -1.53%.

For the compound `FC(F)(F)C(F)(F)C(F)(F)C(F)(F)C(F)(F)C(F)(F)CCI`, the “activation” value was 3.51%.

Regarding `CCN(CCO)CCCC(C)Nc1ccnc2cc(Cl)ccc12` (stereo unspecified), the “activation” value was -1.74%.

As for `Nc1nc(N)c(-c2ccccc2)s1`, the “activation” value is 1.67%.

For the compound `CCC(C)N(C)C(=O)c1cc2ccccc2c(-c2ccccc2Cl)n1` (stereo unspecified), the “activation” value was -3.95%.

Turning to `NCCCOCCOCCOCCCN`, the “activation” value is 0.739%.

On to `Cc1ccc(C(=O)C(C)CN2CCCCC2)cc1` (stereo unspecified), for which the Potency result was “inactive”.

With `CC(C)(C)C1CCCCC1O` (stereo unspecified), the “activation” value is -2.88%.

As to `CCN(CC)CCc1nc(-c2ccccc2)no1`, the “activation” value was -0.312% [at 39.1 µM].

Take `Cc1cc(CC(=O)O)c(C)n1-c1ccc(Cl)cc1`: the “activation” value was 0.299%.
